D3 antag: antagonists of human D3 dopamine receptor; D3R cells, DiscoveRx beta-arrestin luminescence, antagonist mode; active compounds read low; P35462; max response, negative = inhibition, %; actives 2.5% (n = 360,000); in the data active = max response below about -50%; inconclusive = no clear call, values can overlap the other calls; also: % is scaled to controls: 0 for no effect and ±100 for the full control effect
Target sequence (P35462 whole entry, looked up): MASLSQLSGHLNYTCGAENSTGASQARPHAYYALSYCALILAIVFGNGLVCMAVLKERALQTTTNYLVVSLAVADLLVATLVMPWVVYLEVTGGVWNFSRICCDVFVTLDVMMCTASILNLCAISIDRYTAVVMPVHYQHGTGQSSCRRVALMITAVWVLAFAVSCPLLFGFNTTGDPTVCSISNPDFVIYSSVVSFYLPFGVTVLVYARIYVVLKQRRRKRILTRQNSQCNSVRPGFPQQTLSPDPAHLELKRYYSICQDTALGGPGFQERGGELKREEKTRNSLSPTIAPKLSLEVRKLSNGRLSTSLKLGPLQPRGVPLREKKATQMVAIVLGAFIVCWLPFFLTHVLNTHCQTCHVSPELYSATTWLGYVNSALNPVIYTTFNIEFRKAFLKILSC
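Cells plated overnight at 1500 cells/well, then exposed to library compounds with dopamine controls for 90 minutes at 37 degrees C. DiscoveRx reagent added for 30–60 minutes at room temperature; luminescence read, quantitative HTS format.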
DRD3 agonist: D3 dopamine receptor (human) agonism; P35462; D3R DiscoveRx beta-arrestin cells, luminescence, 90 min; max activation, %; actives 0.58% (n = 410,000); AID 652048; in the data active = max activation above about 30%; also: 0% is about no effect
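Agonist mode: compounds and dopamine controls were applied to plated cells for 90 min at 37 degrees C after an overnight attachment at 1500 cells/well. Luminescent read-out followed 30 - 60 minutes at room temperature with DiscoveRx detection reagent.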
KB-3-1 tox: kills parental KB-3-1 adenocarcinoma cells; Potency, µM (highest dose often 46.1 µM), most hits filed as cytotoxic; KB-3-1 viability, CellTiter-Glo ATP luminescence, 72 h; actives 1.4% (n = 400,000); also: potency is read from the fitted curve at half-maximal effect; % is scaled to controls: 0 for no effect and ±100 for the full control effect; nearly all actives have a fitted effect of over 60% in size
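Here the drug-naive KB-3-1 line serves as comparator for MDR sub-line selectivity; cells received compound titrations, 72 h at 37 °C, then CellTiter-Glo readout.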
MCF10A rerep: DNA re-replication induction in MCF 10a cells; actives 2.9% (n = 350,000); Potency, µM (titrated, usually from 46.1 µM), inactives show top-dose activity, positive = re-replication, most hits filed as activators; MCF 10A DNA re-replication, Hoechst nuclear intensity, 48 h; also: potency is read from the fitted curve at half-maximal effect; % of control where 0% means no effect; nearly all actives have a fitted effect of over 50% in size
SW480 rerep: induces DNA re-replication in SW480 colon adenocarcinoma cells | actives 1.8% (n = 340,000) | SW480 DNA re-replication, Hoechst DNA content imaging, 48 h | Potency, µM (highest dose often 46.1 µM), inactives show top-dose re-replication activation, hits mostly activators | AID 624297; also: potency is read from the fitted curve at half-maximal effect; % of control where 0% means no effect; nearly all actives have a fitted effect of over 55% in size
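First, 250 cells per well were seeded. Next, compound or vehicle (23 nL) was pinned in, plates sat 48 hr at 37 C. Finally Hoechst was added for 40 min before fluorescence scanning.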
KB-V1 cytotox: kills drug-selected multidrug resistant KB-V1 cells; KB-V1 MDR cells viability, CellTiter-Glo, 72 h; AID 1347076; Potency, µM (top dose mostly 46.1 µM), usual class: cytotoxic; actives 3.4% (n = 400,000); also: potency is read from the fitted curve at half-maximal effect; % is scaled to controls: 0 for no effect and ±100 for the full control effect; nearly all actives have a fitted effect of over 60% in size
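Following 72 h at 37 degrees C with compound, KB-V1 cell viability was read by CellTiter-Glo luminescence, medium being phenol-red-free DMEM plus 10% FBS; concentration-response parameters came from normalized, curve-fitted qHTS data.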
Starred values were filed as active, the others as inactive; i = inactive; ? = inconclusive; . = no result shown; ! = not active in a repeat. Shown are actives, neighbours in structure and some others; about 8.9% of the full set was active somewhere. Unless noted, calls follow the shape of the dose curve; as a rule, active = well fitted curve in the direction sought with a large enough effect; inconclusive = small, poorly fitted or top-dose-only effect, or another doubt; inactive = no such curve, though single readings can be large; an effect the other way counts as inactive or inconclusive.

SMILES	D3 antag	DRD3 agonist	KB-3-1 tox	MCF10A rerep	SW480 rerep	KB-V1 cytotox
O=C(OCc1cc(=O)n2nc(C3CC3)sc2n1)c1cccc(NC(=O)c2ccccc2Cl)c1	.	6	i	.	.	?
COc1cccc(-c2cc(C(=O)Nc3cc(Cl)ccc3O)on2)c1	.	-9	i	.	.	i
CC(Sc1nnnn1-c1ccccc1)C(=O)Nc1ccc(Cl)cn1 (stereo not drawn)	-11	2	i	?	-2%	18µM*
CCOC(=O)C1CCCN(C(=O)c2cc(COc3ccc(C)nc3)on2)C1 (stereo not drawn)	-6	0	i	-1%	?	16µM*
c1ccc(CCCN2CCN(c3ccccc3)CC2)cc1	-64*	1	i	?	3%	i
CC(=O)Nc1ccc(S(=O)(=O)NC2(C(F)(F)F)C(=O)Nc3c2c(=O)[nH]c(=O)n3-c2ccc(C)c(C)c2)cc1 (stereo not drawn)	.	1	i	.	.	i
CCCCN(CC)CCNC(=O)c1cc2c(=O)n(C)c3ccccc3c2s1	-26	-15	i	?	?	?
CCN1CCN(CNC(=O)c2cnccn2)CC1	-19	-7	?	16%	9%	23µM*
Cc1cc(OCCN2CCC(Cc3ccccc3)CC2)ccc1[N+](=O)[O-]	-64*	-24	i	7%	?	i
Cc1oc2ncn(CC(C)C)c(=O)c2c1C(=O)N(CCN(C)C)Cc1ccccc1	.	-5	i	.	.	i
CCOc1ccc(-c2nonc2NC(=O)c2oc3ccc(Br)cc3c2C)cc1	.	-10	.	.	.	.
CC(=O)N1CCOc2cc(S(=O)(=O)Nc3c(C)cccc3C(C)C)c(Cl)cc21	.	2	.	.	.	.
Cc1cc(C)nc(NC(=O)c2ccc(COc3ccccc3Cl)cc2)c1	13	5	?	3.7µM*	13%	i
O=C(NNC(=O)c1ccco1)c1csc(N2CCOCC2)n1	9	3	i	1%	-1%	i
O=C(Nc1ccc2nc(-c3ccc4nc[nH]c4c3)[nH]c2c1)c1cccs1	-69*	-5	i	?	3%	i
Cn1c2ccccc2c2ccc3c(c21)C(=O)C=CC3=O	-22	2	?	6.5µM*	1%	?
Cc1nnc(NC(=O)CCC(=O)N2CCN(CCOc3cccc4ccccc34)CC2)s1	?	17	i	1%	-6%	i
COc1ccc(Br)cc1CNC(=O)CN1C(=O)CSc2ccc(S(=O)(=O)N3CCOCC3)cc21	.	-17	.	.	.	.
O=C(CSc1nc2ccccc2c(=O)n1-c1ccccc1Cl)NC1CCS(=O)(=O)C1 (stereo not drawn)	-3	-1	i	-3%	-23%	?
COC(=O)c1c(NC(=O)c2ccc(C(=O)c3ccccc3)cc2)sc2c1CC(C)(C)NC2(C)C	-11	1	i	.	.	i
COc1ccnc(CSC(N)=Nc2ccc(F)cc2)c1	-71*	-5	?	12%	?	?
CCOc1ccc(/C(O)=C2\C(=O)C(=O)N(CCN(C)C)C2c2cccc(OC)c2OC)cc1Cl (stereo not drawn)	-56*	-1	i	24%	-2%	i
CN(C)CCCN1c2ccccc2CCc2ccccc21	0	-18	i	.	-2%	?
CCOc1ccc(C(=O)OCc2cc(=O)n3cc(C)sc3n2)cc1	.	2	i	.	.	i
O=C(Nc1c(C(=O)N2CCOCC2)cnn1-c1ccccc1)c1ccccc1F	7	28	i	6%	2%	i
SMILES	D3 antag	DRD3 agonist	KB-3-1 tox	MCF10A rerep	SW480 rerep	KB-V1 cytotox
Cc1ccc(Cl)cc1NC(=O)Cn1c(=O)n(CCCS(=O)(=O)C2CCCCC2)c(=O)c2ccccc21	.	-10	i	.	.	i
COCCCNC(=O)N1CCN(c2nnc(C)c3c(C)n(-c4ccc(Cl)cc4)nc23)CC1	.	-12	i	.	.	i
CC(=O)c1ccc(OCCCN2CCCCC2)cc1	-72*	-5	i	1%	-15%	?
Cn1cccc1C(=O)NC(=O)COC(=O)c1ccc(S(C)(=O)=O)c([N+](=O)[O-])c1	-77*	-13	?	5.8µM*	16µM*	?
CCOC(=O)c1c(C)[nH]c(C)c1S(=O)(=O)N1CCCC(C(=O)NCc2ccc(N(C)C)cc2)C1 (stereo not drawn)	.	7	i	.	.	i
CC(C)NC(=O)C1CCC(Cn2c(=O)c3sccc3n(CC(=O)N3CCCC3)c2=O)CC1 (stereo not drawn)	.	4	i	.	.	i
COc1ccc(/C=N/NC(=O)c2cccnc2)cc1COc1ccc(NC(C)=O)cc1	4	-4	i	4.1µM*	8.2µM*	?
CC(C)Cn1c(N)c(C(=O)NCC2CCCO2)c2nc3ccccc3nc21 (stereo not drawn)	3	-2	i	2.1µM*	?	?
CC1(C)S[C@@H]2[C@H](NC(=O)C(N)c3ccccc3)C(=O)N2[C@H]1C(=O)OC1OC(=O)c2ccccc21 (stereo partly drawn)	.	4	.	.	.	.
Cc1cc(NC(=O)N(C)CCc2c(C)nn(C)c2C)ccc1Br	.	5	i	.	.	i
CC(=O)c1sc(N/N=C\c2ccc(N(C)C)cc2)nc1C	-5	0	i	16µM*	?	i
COc1ccc(S(=O)(=O)Nc2ccccc2N2CCOCC2)cc1OC	16	4	i	-5%	-6%	23µM*
Cc1ccc(-n2ncc3c(Nc4cccc(C)c4C)ncnc32)cc1	.	5	i	.	.	i
Cc1ccc(-n2nnnc2SC(C)C(=O)Nc2ccccc2-c2ccccc2)cc1 (stereo not drawn)	-16	0	i	2%	17%	?
Cc1cc(-c2nnc3n2N=C(c2ccc(-c4ccccc4)cc2)CS3)n[nH]1	?	-3	?	?	3%	i
COc1ccc(N2CCN(CCC(=O)c3ccc4ccccc4c3)CC2)cc1	-19	-10	i	10µM*	?	?
CC(NC(=O)Cc1ccc(NS(=O)(=O)c2cccc(C(F)(F)F)c2)cc1)c1ccccn1 (stereo not drawn)	8	2	?	12%	-7%	21µM*
CCN(c1ccccc1)S(=O)(=O)c1ccc(Cl)c(NC(=O)CN2CCN(C)CC2)c1	-2	-16	i	16µM*	12%	i
Cc1noc2ncnc(NCCc3ccccc3)c12	.	11	?	.	.	i
O=C1C2C3C=CC(C3)C2C(=O)N1c1n[nH]c(CCc2ccccc2)n1 (stereo not drawn)	-25	-10	i	6%	-4%	i
Cc1ccc(Nc2nc(=O)c3cccnc3s2)cc1	-102*	-15	i	16µM*	9.2µM*	i
c1ccc(CSc2ccc3nnc(-c4cccnc4)n3n2)cc1	61	8	i	2%	-10%	18µM*

Screening results as filed in PubChem BioAssay.
